Experimental findings from PubChem BioAssay (NCI) are described below.

Test systems include NCI-H23 lung; NCI-H226 lung; NCI-H322M lung; HOP-62 NSCLC; NCI-H460 lung; HOP-92 NSCLC; NCI-H522 lung; A549/ATCC NSCLC; 786-0 renal; COLO 205 colon; DU-145 prostate; K-562 leukemia; MALME-3M melanoma; MDA-MB-231 breast; RXF 393 renal; SF-268 CNS; SF-295 CNS; SF-539 CNS; UACC-257 melanoma; M14 melanoma.
Assay in all cases: NCI-60 one-dose screen, 48 h (100 = growth as untreated, 0 = no growth, -100 = all killed)
Common to all, as to settings: 10 µM unless noted

Structures are written as SMILES. About 83,000 compounds went through this panel and 20% of them were active in at least one assay; those are over-represented in the sample as a whole.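 Cell lines were cultured in 96-well plates, exposed to a single compound concentration, and assessed for percent growth 48 hours later.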 Values without a mark were called inactive. Active and inactive are the calls of the source. How the source made its calls: active means growth percent below 10; inactive means the rest.

In the case of `COc1ccccc1NC(=O)N=Nc1c(O)[nH]c2ccccc12`, the growth in the assay with NCI-H23 lung was 89.8%; with NCI-H226 lung, 86.5%; in the assay on NCI-H322M lung, 81.2%; in the assay with HOP-62 NSCLC, 98.8%; in the assay on NCI-H460 lung, 104%; in the assay with HOP-92 NSCLC it was 80.3%. The growth is 83.2% in the assay with NCI-H522 lung; 95.7% in the assay on A549/ATCC NSCLC; 90.4% in the assay on 786-0 renal; 85.2% in the assay on COLO 205 colon; 102% in the assay with DU-145 prostate; 91.2% in the assay with K-562 leukemia. The growth in the assay with MALME-3M melanoma was 95.8%; with MDA-MB-231 breast, 82.7%; with RXF 393 renal, 100%; in the assay on SF-268 CNS, 99.1%; in the assay on SF-295 CNS, 94.1%; with SF-539 CNS, 98.3%. In addition, the growth is 89% in the assay with UACC-257 melanoma and 95.1% with M14 melanoma.

Turning to `C/C(Cc1ccc(Cl)cc1)=C(\c1ccc(O)cc1)c1ccc(Cl)cc1`, the growth with NCI-H23 lung is 85.2%; in the assay with NCI-H226 lung it was 93.3%; in the assay on NCI-H322M lung, 83.3%; in the assay on HOP-62 NSCLC, 110%; with NCI-H460 lung it was 91.5%; in the assay on HOP-92 NSCLC it was 83.1%. Also, the growth in the assay with NCI-H522 lung was 84.1%; in the assay on A549/ATCC NSCLC, 94.8%; with 786-0 renal, 89.5%; in the assay on COLO 205 colon it was 109%; in the assay with DU-145 prostate, 101%; in the assay with K-562 leukemia it was 89.3%. Also, the growth with MALME-3M melanoma was 82.5%; with MDA-MB-231 breast, 96.6%; with RXF 393 renal it was 100%; in the assay on SF-268 CNS, 95%; in the assay on SF-295 CNS, 95.1%; with SF-539 CNS, 107%. For the same molecule, the growth in the assay on UACC-257 melanoma was 98.2%; in the assay with M14 melanoma, 83.7%.

In the case of `Nc1n[nH]c2ccc([C@H]3[C@@H]4C5CCC(C5)[C@@H]4c4c(ccc5[nH]ncc45)N3S(=O)(=O)C3CC3)cc12` (stereo not given in full), the growth in the assay on NCI-H23 lung is 16.3%; in the assay on NCI-H226 lung, -16.9% (active); with NCI-H322M lung, 38.6%; with HOP-62 NSCLC, 41.1%; in the assay on NCI-H460 lung it was 5.9% (active); with HOP-92 NSCLC it was 67.7%. Further, the growth with NCI-H522 lung is 7.23% (active); with A549/ATCC NSCLC, 17.1%; in the assay with 786-0 renal, 31.3%; in the assay on COLO 205 colon, -0.398% (active); with DU-145 prostate it was 17.9%; with K-562 leukemia, 13.6%. In addition, the growth is 61.4% with MALME-3M melanoma; -9.16% (active) in the assay with MDA-MB-231 breast; 26.2% with RXF 393 renal; 37.1% in the assay with SF-268 CNS; 12.6% in the assay on SF-295 CNS; -25.5% (active) with SF-539 CNS. For the same molecule, the results for the growth in the assay with UACC-257 melanoma and with M14 melanoma were 63.8% and 7.92% (active), respectively.

Regarding `COc1cc2oc(-c3cccc(NC(=O)c4ccccc4)c3)cc(=O)c2c(OC)c1OC`, the growth in the assay on NCI-H23 lung is 72.9%; in the assay with NCI-H226 lung it was 81.4%; in the assay with NCI-H322M lung, 83.8%; in the assay on HOP-62 NSCLC it was 78.4%; with NCI-H460 lung it was 78.7%; in the assay on HOP-92 NSCLC, 47.6%. Besides, the growth with NCI-H522 lung is 49.3%; with A549/ATCC NSCLC it was 68.9%; with 786-0 renal, 78.1%; with COLO 205 colon, 84.4%; with DU-145 prostate, 85.5%; in the assay on K-562 leukemia, 43.1%. Besides, the growth in the assay with MALME-3M melanoma is 86.8%; in the assay with MDA-MB-231 breast it was 74.7%; with RXF 393 renal, 74.4%; in the assay on SF-268 CNS it was 72.3%; in the assay on SF-295 CNS, 77.8%; in the assay with SF-539 CNS it was 67.8%. The growth in the assay with UACC-257 melanoma is 99.7%; in the assay on M14 melanoma it was 75.3%.

As for `O=S(=O)(NCCCNc1nccc(-c2c(-c3ccc(F)c(O)c3)nc3sccn23)n1)c1ccccc1`, the growth is 58.3% with NCI-H23 lung; 97.7% with NCI-H226 lung; 87.7% with NCI-H322M lung; 89.1% with HOP-62 NSCLC; 62.2% in the assay on NCI-H460 lung; 55.4% in the assay on HOP-92 NSCLC. The growth is 52.1% in the assay on NCI-H522 lung; 63.8% with A549/ATCC NSCLC; 87.2% in the assay on 786-0 renal; 30.4% with COLO 205 colon; 69% in the assay with DU-145 prostate; 37.6% in the assay with K-562 leukemia. The growth in the assay on MALME-3M melanoma is 0.08% (active); in the assay with MDA-MB-231 breast it was 47.2%; in the assay with RXF 393 renal, 26.4%; in the assay on SF-268 CNS, 74.4%; in the assay on SF-295 CNS, 92.6%; in the assay with SF-539 CNS, 88.2%. Moreover, the growth in the assay with UACC-257 melanoma is 19.6%; with M14 melanoma, 12.6%.

Consider `O=C1c2ccc3c4c5ccc(c24)C(=O)N1CCCOCCCCOCCCNCc1ccc(cc1)CNCCCOCCCCOCCCN(C3=O)C5=O`, for which the growth in the assay with NCI-H23 lung was -52.3% (active); in the assay with NCI-H226 lung, 72.8%; in the assay with NCI-H322M lung it was 0.552% (active); with HOP-62 NSCLC, 33.6%; in the assay on NCI-H460 lung it was 3.03% (active); in the assay with HOP-92 NSCLC, 45.8%. The growth with NCI-H522 lung is -39.2% (active); in the assay with A549/ATCC NSCLC it was -40.1% (active); in the assay on 786-0 renal it was -6.67% (active); with COLO 205 colon, -71% (active); in the assay with DU-145 prostate, 8.84% (active); in the assay on K-562 leukemia, -19.3% (active). In addition, the growth in the assay with MALME-3M melanoma is -90.7% (active); in the assay on MDA-MB-231 breast, -11.7% (active); in the assay with RXF 393 renal, 30.3%; in the assay on SF-268 CNS, 2.25% (active); in the assay on SF-295 CNS it was 91.5%; in the assay with SF-539 CNS, -85.7% (active). Also, the growth in the assay on UACC-257 melanoma was -78.9% (active); with M14 melanoma, -85.3% (active).

For the molecule `CCN1C(=S)N(c2ccccc2)C2NC(=S)N(/N=C/C=C/c3ccccc3OC)C21` (stereo not given), the growth in the assay on NCI-H23 lung was 32.7%; in the assay with NCI-H226 lung it was 58%; in the assay with NCI-H322M lung it was 45.6%; with HOP-62 NSCLC, 36.9%; in the assay with NCI-H460 lung it was 3.12% (active); in the assay with HOP-92 NSCLC it was 53.5%. Besides, the growth with NCI-H522 lung is -15.5% (active); with A549/ATCC NSCLC it was 11.4%; in the assay on 786-0 renal, 29.4%; with COLO 205 colon, -2.82% (active); in the assay with DU-145 prostate, 7.01% (active); in the assay with K-562 leukemia, 8.73% (active). The growth is 54.1% in the assay on MALME-3M melanoma; 10.5% in the assay on MDA-MB-231 breast; 26.3% in the assay with RXF 393 renal; 54.5% in the assay on SF-268 CNS; 13.7% with SF-295 CNS; -18.3% (active) in the assay with SF-539 CNS. The results for the growth in the assay with UACC-257 melanoma and with M14 melanoma were 43.2% and 3.35% (active), respectively.

As to `CCCCCCCCCCC(CN(CC)CC)C(O)c1ccccc1` (stereo not given), the growth in the assay on NCI-H23 lung is 38%; with NCI-H226 lung it was 15.4%; with NCI-H322M lung it was 80.3%; in the assay on HOP-62 NSCLC it was 53.4%; in the assay on NCI-H460 lung, 21.7%; in the assay on HOP-92 NSCLC, -1.6% (active). The growth in the assay with NCI-H522 lung is -14.4% (active); in the assay with A549/ATCC NSCLC it was 54.7%; in the assay on 786-0 renal, 49.1%; in the assay on COLO 205 colon, -42.6% (active); in the assay with DU-145 prostate it was 29.1%; with K-562 leukemia, -21.2% (active). Further, the growth is -37.3% (active) with MALME-3M melanoma; 10.1% in the assay on MDA-MB-231 breast; -7.14% (active) with RXF 393 renal; 40.5% in the assay on SF-268 CNS; 36.5% in the assay on SF-295 CNS; 32.1% with SF-539 CNS. The values for the growth in the assay on UACC-257 melanoma and in the assay on M14 melanoma were 18.2% and -44.1% (active), respectively.
